96 molecules from PubChem BioAssay AID1566 (Sanford-Burnham Center for Chemical Genomics, 2009) can be followed below.

Values joined by “and” are separate entries in the source; they are usually repeats but may differ in a detail not shown here. Equal values may be shown once. Among all 290,000 compounds or so, about 1,800 (0.62%) were called active. No stated cut-off is given here; in the data, active means inhibition above about 50%; inactive means the rest. The entries come from a sample that favours actives as a whole. A structure can be active in one record and inactive in another.

This test can be described thus: NOD2 signaling inhibitors, cell-based, luminescence, uHTS, HEK293 (AID 1566). The note with it: HEK293 NOD2/NF-kB luciferase reporter, at 4 µM, stronger effect = higher value. Background: Reporter assays use an easily measured gene product as a stand-in for the process of interest.
What is called inhibition is the relative decrease from the control value, in per cent. Regarding `CC1(C)CC1C(=O)Nc1ccc([N+](=O)[O-])cc1Br` (stereo unspecified), the inhibition is 9.5% (inactive).
Next, `CCN(CC)CCNC(=O)c1cccc(NC(=O)C(=O)c2ccccc2NC(C)=O)c1`: 3.6% (inactive).
For `Cc1nc2scc(C)n2c(=O)c1S(=O)(=O)Nc1ccc(N2CCOCC2)cc1`, the inhibition is 14.2% (inactive).
The result for `CC(C(=O)NCc1ccccc1)N1CCN(c2ccc(F)cc2)CC1` (stereo unspecified) reads 5.1% (inactive); that for `C=CCn1c(SCc2ccc(Cl)cc2)nc2cc(C(=O)N3CCC(C(N)=O)CC3)ccc2c1=O`, 1.8% (inactive).
As for `O=C(CC(Nc1ccc(Cl)cc1Cl)C(=O)O)c1ccccc1` (stereo unspecified), the inhibition is 61.2% (active).
The result for `Cc1occc1C(=O)n1nnc2ccccc21` reads 7.3% (inactive).
Next, `O=C(CSCCO)Nc1ccc(C2CCCCC2)cc1`: -8.8% (inactive); `O=C(CNc1ccccc1)N/N=C/c1c(O)ccc2ccccc12`: 19.3% (inactive); `Cc1sc2ncnc(N[C@@H](CCC(=O)O)C(=O)O)c2c1C`: 2.8% (inactive).
The result for `O=C(CCS(=O)(=O)c1ccc2c(c1)NC(=O)CS2)NCc1cccs1` reads 0.9% (inactive); that for `Cc1nn(-c2ccccc2Cl)c(Cl)c1/C=N/Nc1nc2ccccc2s1`, 78.1% (active).
For `CCN1CCN(c2ccc(NC(=O)COc3ccc([N+](=O)[O-])cc3)cc2)CC1`, the inhibition is -32.4% (inactive).
As to `O=C(CCc1ccccc1Cl)Nc1cccc(S(=O)(=O)N2CCCC2)c1`, the inhibition was 4% (inactive).
The result for `O=C(CCC(=O)N1CCc2ccccc21)Nc1ccccc1` reads 12.5% (inactive); that for `CCc1ccc(N2CN(Cc3ccco3)CNC2=S)cc1`, 4.9% (inactive).
The result for `COc1ccc(S(=O)(=O)N2CCCCCC2)cc1C(=O)OCc1c(C)noc1C` reads 0.3% (inactive); that for `Cc1oc(-c2ccccc2)nc1CSc1nc2c(c(=O)[nH]1)CCC2`, 30.8% (inactive).
The result for `COc1ccccc1CN1CCNC(=O)C1CC(=O)NCCCN1CCCC1=O` (stereo unspecified) reads -4.3% (inactive); that for `Cc1nn(-c2ccccc2)c(=O)c2ccccc12`, -1.4% (inactive).
As for `O=[N+]([O-])c1ccc(Nc2ccccc2O)c2nonc12`, the inhibition is 16% (inactive).
The result for `O=c1sc2ccccc2c(N2CCOCC2)c1[N+](=O)[O-]` reads 8.4% (inactive).
The result for `COc1ccccc1C(=O)Nc1ccc(C(=O)c2ccccc2)cc1` reads 4.1% (inactive).
Next, `CC(C)(C)c1ccc(C(=O)NC(=S)Nc2nc3c(s2)CCCC3)cc1`: 60.3% (active); `COc1ccc(COC(=O)C2=C(C)NC(=O)NC2c2ccc(OC)cc2)cc1` (stereo unspecified): 17.9% (inactive); `Cc1cc(C(=O)N/N=C/c2ccc([N+](=O)[O-])o2)c(C)o1`: 35.5% (inactive).
Consider `CCOC(=O)C(=CNc1ccc(C#N)cc1)C(=O)OCC`, for which the inhibition is 8.2% (inactive).
As to `CCOC(=O)c1nc2sc3c(c2c(=O)[nH]1)CCCC3`, the inhibition is 55.1% (active) and 4.8% (inactive).
For `CC1Cc2ccccc2N1c1ncnc2c1nnn2Cc1ccccc1` (stereo unspecified), the inhibition is 9.3% (inactive).
Next, `CC1CCCN(C(=O)c2nn(C)c3c2CSc2ccccc2-3)C1` (stereo unspecified): 8% (inactive); `Cc1ccc(C2=NN(C(=O)CCl)C(c3ccco3)C2)o1` (stereo unspecified): -44.2% (inactive).
Take `COc1ccccc1C1=NC(c2ccc(F)cc2)N=C1C` (stereo unspecified): the inhibition is -33.6% (inactive).
The result for `O=C1c2ccccc2-n2c1nc1ccccc1c2=O` reads 26.3% (inactive); that for `O=C1OC(c2ccccc2)c2ccccc21` (stereo unspecified), -11.5% (inactive).
The result for `COc1ccc(/C(O)=C/c2nc3ccccc3n(-c3ccccc3)c2=O)cc1` reads 24.8% (inactive); that for `Cc1cc(=O)[nH]c(N/N=C/c2ccc(Cl)c([N+](=O)[O-])c2)n1`, -5.5% (inactive); that for `Cc1ccc(S(=O)(=O)Nc2nnc(C(C)(C)C)s2)cc1`, 20.9% (inactive).
The result for `CCCOc1ccc(/C=N/Nc2ccccc2[N+](=O)[O-])c(OCCC)c1` reads 30.3% (inactive); that for `O=C(Nc1ccc2c(c1)OCO2)c1cc(C2CC2)on1`, -108% (inactive); that for `COc1ccc(-n2ncc3c(N4CCCCC4)ncnc32)cc1`, 67.7% (active).
With `Cc1nc2cc(-c3ccccc3)sc2c(=O)n1N`, the inhibition was 54.8% (active).
In the case of `Cc1ccc2nc(NC(=O)CSCc3ccccc3)sc2c1`, the inhibition was -2.4% (inactive).
Next, `COc1cc(C(=O)N(c2ccc(C)c(C)c2)C2C=CS(=O)(=O)C2)cc(OC)c1OC` (stereo unspecified): -4.9% (inactive); `CC1(c2ccccc2)NC(=O)N(CC(=O)Nc2nnc(C3CC3)s2)C1=O` (stereo unspecified): -9.7% (inactive).
Next, `C(C#CCCCCCCCCC[n+]1ccccc1)#CCCCCCCCCC[n+]1ccccc1`: 68% (active); `CC(=O)c1sc(NC(=O)C(C)C)nc1C`: 8.3% (inactive).
The result for `Cc1[nH]nc(N)c1-c1ccc(Cl)cc1` reads 14.7% (inactive); that for `Nc1cc(=O)[nH]c(SCC(=O)Nc2cccc([N+](=O)[O-])c2)n1`, 0.5% (inactive); that for `CCCN(CCC)S(=O)(=O)c1ccc(C(=O)NNc2nc(-c3ccccc3)c3cc(Br)ccc3n2)cc1`, -5% (inactive).
On to `Cc1ccc(C(=O)N/N=C\c2ccc([N+](=O)[O-])o2)cn1`, for which the inhibition is 36% (inactive).
With `O=C(COC(=O)c1ccc(Br)cc1)NC1CCCC1`, the inhibition is 10.3% (inactive).
The result for `COCc1cc(C)nc(SCC(=O)Nc2ccccc2N2CCOCC2)c1C#N` reads 40% (inactive); that for `O=C(O)CSCC(=O)Nc1ccc(C2CCCCC2)cc1`, 73.5% (active); that for `O=C(Nc1ccc2c(c1)OCO2)C1CCN(Cc2cc3c(cc2O)OCO3)CC1`, 1.5% (inactive).
For `Cc1cc(C)c(N=C2C(=O)Nc3ccccc32)c(C)c1`, the inhibition is 22.5% (inactive).
Next, `CCn1c(C)c(C(C)=O)c(N2CCN(c3cccc(Cl)c3)CC2)nc1=S`: 15.5% (inactive).
The result for `CN(C)C(=O)C(OC(=O)c1ccc2ccccc2n1)c1ccccc1` (stereo unspecified) reads -9.4% (inactive); that for `CC(O)c1cccc(NC(=O)Nc2cccc(NC(=O)Nc3cccc(C(C)O)c3)c2)c1` (stereo unspecified), 73.1% (active); that for `O=C(O)c1ccccc1C(=O)Nc1ccc(Oc2ccccc2)cc1`, 7.7% (inactive).
For the molecule `O=S(=O)(Nc1nccs1)c1ccc(NCc2cc(Br)cc(Br)c2O)cc1`, the inhibition is 6.8% (inactive).
Next, `COc1ccc(-c2nc3c(c(SCC(=O)N4CCOCC4)n2)Cc2c(CO)cnc(C)c2O3)cc1`: 32% (inactive).
Next, `Clc1ccc(/C=N/Nc2nnc(-c3ncc[nH]3)c3ccccc23)cc1`: -40.1% (inactive); `Cn1c(Sc2ccccc2Cl)c(C=O)c2ccccc21`: 36.9% (inactive).
Next, `CC(=O)c1c(O)ccc2c(-c3ccccc3)cc(=O)oc12`: 13% (inactive); `CCCNC(=O)c1cc(S(=O)(=O)N2CCc3ccccc32)cn1C`: 52.1% (active); `Cc1c(C(=O)N2CCN(c3ccccc3)CC2)sc2ncnc(N3CCN(c4ccccn4)CC3)c12`: 39.4% (inactive).
Regarding `COc1ccccc1OCc1nnc(SCC(=O)c2cc(Cl)ccc2OC)o1`, the inhibition was 57.5% (active).
Next, `Cc1cc(C(=O)NNC(=S)NCC(C)C)no1`: -0.2% (inactive); `Cc1cc(C(=O)COC(=O)c2ccc[nH]c2=O)c(C)n1-c1ccc(F)cc1`: -12.8% (inactive); `O=C1CCCN2N=C(SCC(=O)Nc3cccc(Cl)c3)SC2=N1`: 43.7% (inactive).
Consider `COc1ccc(C(=O)Nc2sc3c(c2C(=O)O)CC(C)(C)OC3)cc1`, for which the inhibition is 8.8% (inactive).
Turning to `COc1cc(NC(=O)c2cccs2)c(C(=O)OCC(=O)c2cc(C)n(-c3ccc(F)cc3)c2C)cc1OC`, the inhibition is 9.1% (inactive).
The result for `CCCCn1c(SCC(=O)c2ccccc2)nc2ccsc2c1=O` reads 13.3% (inactive); that for `O=C(CCNS(=O)(=O)c1ccc(Br)cc1)NCCc1ccc(Cl)cc1`, -1.7% (inactive).
The result for `CCc1nc(SCC(=O)N2CCCc3ccccc32)c2oc3ccccc3c2n1` reads 37% (inactive); that for `CN1C(=O)C2(C(C#N)=C(N)N(c3cc(Cl)cc(Cl)c3)C3=C2C(=O)CCC3)c2ccccc21` (stereo unspecified), 53% (active).
The result for `CCC1c2ccc(C)n2CCN1C(=O)Nc1cc(Cl)ccc1OC` (stereo unspecified) reads 13.8% (inactive); that for `O=C(Nc1nccs1)c1ccc(N2CCOCC2)c([N+](=O)[O-])c1`, -39.7% (inactive); that for `O=C(N/N=C/c1cn(-c2ccccc2)nc1-c1cccnc1)c1cccnc1`, 7.5% (inactive).
As for `C/C(=C\C#N)n1nc(C)cc1N`, the inhibition is 16.8% (inactive).
Next, `O=C(CSc1nc2ccccc2s1)CSc1nc2ccccc2s1`: 4.4% (inactive).
With `Clc1ccc(-c2nc3n(n2)Cc2ccccc2-3)cc1`, the inhibition is -152% (inactive).
The result for `CCOC(=O)C1CCN(c2ncnc3c2cnn3-c2ccccc2)CC1` reads 1.8% (inactive); that for `Cc1ccc(NC(=O)CCSc2nnc3ccccn23)cc1`, 18.1% (inactive).
The result for `O=C(Nc1nc(-c2ccccc2)cs1)c1ccc(N2CCOCC2)c([N+](=O)[O-])c1` reads 68.1% (active); that for `O=C(CCCn1c(=S)[nH]c2cc3c(cc2c1=O)OCO3)N1CCN(c2ccc(F)cc2)CC1`, 27.2% (inactive); that for `COc1cccc(C(=O)NNC(=O)C(=O)Nc2ccc(C)cc2)c1`, 4.6% (inactive).
The result for `CCOCCCn1cnc2c(c1=O)c1nc3ccccc3nc1n2-c1ccc(C)cc1` reads 24.1% (inactive); that for `O=C(NC1CCCc2c1cnn2-c1ccccc1F)c1ccccn1` (stereo unspecified), -49.8% (inactive); that for `O=C1OCCC1Sc1nnc(-c2cccnc2)n1-c1ccccc1F` (stereo unspecified), 13.6% (inactive).
For the molecule `CCOC(=O)c1cccc(NC(=O)c2ccc(NC(=O)C3CCCO3)cc2)c1` (stereo unspecified), the inhibition was 5.8% (inactive).
The result for `O=C(Nc1c(F)cc(F)cc1Br)c1cccnc1` reads -9.2% (inactive); that for `Cn1c(=O)c2c(nc(Oc3ccccc3)n2C)n(C)c1=O`, 4.8% (inactive) and 12.7% (inactive); that for `CC(C)(C)c1ccc(-n2ncc3c2CCCC3NC(=O)CCN2CCCCC2=O)cc1` (stereo unspecified), 17.1% (inactive).
On to `CCN(CC)S(=O)(=O)c1cc(NC(=O)[C@@H](NC(N)=O)C(C)C)ccc1C`, for which the inhibition is 6.6% (inactive).
Next, `CC1CCN(C(=S)c2cn(Cc3ccccc3F)c3ccccc23)CC1`: 10.5% (inactive).
